Here are results for 39 compounds from PubChem BioAssay.

The nature of the test: sensitizers of A549 cells to miR-34 induction, primary screen, imaging, A549 dox-inducible miR-34, nuclei and caspase counts (AID 1347080). Also: test concentration not given here. The settings on record: A549 miR-34 inducible, Hoechst nuclei count, 48 h; measured here: total cells without miR-34 induction.
As to `O=C(O)CCC/C=C\C[C@@H]1[C@@H](/C=C/C(F)(F)COc2ccccc2)[C@H](O)C[C@@H]1O`, the cell count stood at 5440. To `CCCCCCCCCCCSCC(=O)O` belongs 5890; to `CCCCCCCCCCCCCCCCC(=O)NCCO`, 5800.

On to `CCCCC[C@](C)(O)/C=C/[C@@H]1[C@@H](C/C=C\CCCC(=O)O)[C@@H](O)C[C@H]1O`, for which the cell count is 5570. For `CCCCC(C)(C)[C@H](O)/C=C/[C@H]1C(=O)C[C@H](O)[C@@H]1C/C=C\CCCC(=O)O`, the cell count is 5250. In the case of `CC(C)c1cc2c(c(O)c1O)C13CCCC(C)(C)C1CC2OC3=O` (centres undefined), the cell count was found to be 5730. The same measure for `CCCCCCCCCCCCCCCCCC(=O)OCC`: 6060. To `CC(C)ON(CC(=O)NO)S(=O)(=O)c1ccc(-c2ccccc2)cc1` belongs 6240. Consider `OCC(O)[C@@H](O)CO` (some centres undefined), for which the cell count is 9680. To `CCCCCCCCCCCCCCCCCCCCCCC(=O)OCC` belongs 5220.

On to `C/C=C/C[C@@H](C)[C@@H](O)[C@H]1C(=O)N[C@@H](CC)C(=O)N(C)CC(=O)N(C)[C@@H](CC(C)C)C(=O)N[C@@H](C(C)C)C(=O)N(C)[C@@H](CC(C)C)C(=O)N[C@@H](C)C(=O)NC(C)C(=O)N(C)[C@@H](CC(C)C)C(=O)N(C)[C@@H](CC(C)C)C(=O)N(C)[C@@H](C(C)C)C(=O)N1C` (some centres undefined), for which the cell count turned out to be 2230.

On to `CCCCC[C@H](O)/C=C/[C@H]1[C@H](O)CC(=O)[C@@H]1C/C=C\CCCC(=O)OCC(O)CO` (some centres undefined), for which the cell count is 5860.

In the case of `CCCCNC(=O)NS(=O)(=O)c1ccc(CO)cc1`, the cell count came to 4890. The same measure for `CCCCCC(=O)/C=C/[C@H]1[C@H](O)CC(=O)[C@@H]1CCCCCCC(=O)O`: 5690; for `CC(C)CCCC(C)NC(C)C` (centres undefined): 8670. Regarding `CCC(C)(C)C(=O)C(=O)N1CCCC[C@H]1C(=O)O[C@H](CCc1ccc(OC)c(OC)c1)c1cccc(N)c1`, the cell count was 6080.

In the case of `CC(C)OC(=O)CCC/C=C\C[C@@H]1[C@@H](/C=C/[C@H](O)CCc2ccccc2)[C@H](O)C[C@@H]1O`, the cell count was found to be 6410. To `CCCCC[C@@](C)(O)/C=C/[C@H]1C(=O)C[C@H](O)[C@@H]1C/C=C\CCCC(=O)O` belongs 5740; to `CCCCCCCCCCCCCCCC(=O)NCCS(=O)(=O)O`, 5950; to `CC/C(=C\C(=N/O)C(N)=O)C(C)[N+](=O)[O-]` (centres undefined), 6230.

Take `CCCCCCCCCSCCCCCCCC(=O)O`: the cell count came out at 5640.

On to `CCCCC[C@H](O)/C=C/[C@@H]1[C@@H](CCCCC(CC(=O)O)OC)[C@@H](O)C[C@H]1O` (some centres undefined), for which the cell count came to 6470.

Take `CCOc1c2c(c(OCC)c3ccccc13)C(=O)N(c1ccc(CC(=O)NS(=O)(=O)c3ccccc3)cc1)C2`: the cell count was found to be 6100. Regarding `CCCCC/C=C/C/C=C/CCCCCCCC(=O)O`, the cell count turned out to be 6150. The same measure for `CCCCCCCCCCCCCCCCCCCC(=O)NCCO`: 6100. For the compound `O=C(O)CCC/C=C\C[C@@H]1C(=O)C[C@@H](O)[C@@H]1/C=C/[C@@H](O)CCc1ccccc1`, the cell count was 6000. To `CC/C=C\C/C=C\C/C=C\CCCCCCCC(=O)NCCO` belongs 5670.

Take `CCCCCCCCCCCCCC(=O)OCC`: the cell count was 5240. The same measure for `Nc1nc2c([nH]c(=O)n2[C@@H]2O[C@H](CO)[C@@H](O)[C@H]2O)c(=O)[nH]1`: 5600. To `Nc1nc2c([nH]c(=O)n2[C@H]2C[C@H](O)[C@@H](CO)O2)c(=O)[nH]1` belongs 5800; to `CCCCC[C@H](O)/C=C/[C@H]1CC[C@H](O)[C@@H]1C/C=C\CCCC(=O)O`, 6400. To `CCCCCCCCCCCCCCCNC(=O)C1CCCCC1` belongs 6070; to `COc1ccc(C[C@H](N)C(=O)N[C@H]2[C@@H](O)[C@H](n3cnc4c(N(C)C)ncnc43)O[C@@H]2O)cc1`, 1270. With `CC(=O)OCOC(c1ccc2ccccc2c1)P(=O)(OCOC(C)=O)OCOC(C)=O` (centres undefined), the cell count was 2860. The same measure for `CCCCC/C=C\C/C=C\CCCCCCCC(=O)OC(CO)CO`: 5600; for `O=C(NCc1ccc(Cl)c(Cl)c1)O[C@H]1CCc2ccccc21`: 5680. The same measure for `CC/C=C\C/C=C\C/C=C\C/C=C\C/C=C\C/C=C\CCC(=O)NCCO`: 6340; for `O=C(CCCCCc1ccccc1)c1nc2ncccc2o1`: 5190.

Take `CC(C)(O)c1ccccc1CC[C@H](SCC1(CC(=O)O)CC1)c1cccc(/C=C/c2ccc3ccc(Cl)cc3n2)c1`: the cell count is 5280.
